# Records with an inconclusive call do not appear. Entries that show only a call come without a potency. More than one record can exist for a structure, and the calls need not agree. Unmarked numbers belong to inactive results. Active and inactive are the calls of the source. The call rests on the fitted dose curve.
# Experiment: qHTS assay for small molecules that induce genotoxicity in human embryonic kidney cells expressing luciferase-tagged ATAD5 - cell viability (AID 651634); further: nearly all actives have a fitted effect of over 25% in size
# Details: HEK293T ATAD5-luc cells viability, CellTiter-Fluor, 15.5 h; series mostly up to 83.3 µM
# Description: National Center for Advancing Translational Sciences [NCATS]
# NIH Chemical Genomics Center [NCGC]
# U.S. Environmental Protection Agency [EPA]
# National Institutes of Environmental Health Sciences [NIEHS]
# National Toxicology Program [NTP]
# U.S. Food and Drug Administration [FDA]
# Enhanced Level of Genome Instability Gene 1 (ELG1; human ATAD5) protein levels increase in response to various types of DNA damage. Using a luciferase reporter-gene tagged with ElG1, a cell-based assay [developed by Kyungjae Myung, NHGRI, NIH] was used to measure the induction of ATAD5 in human embryonic kidney cells (HEK293T). So, increase in luciferase activity can be used to identify the compounds that cause genetic stress. In addition to genotoxicity, these cells were also used to test for cytotoxicity by measuring the protease activity within live cells.
# Tox21 Assay Protocol Summary:
# For cytotoxicity screening, 2,000 cells in 5 uL/well were dispensed into white, solid-bottom 1536-well plates using a Multidrop Combi (Thermo Scientific) dispenser. Following transfer of 23 nL compound or DMSO vehicle by a pin tool, the plates were incubated 15.5 hr at 37C and 5% CO2. 1 ul CellTiter-Fluor reagent (Promega, Madison, WI) was then added to each plate and following 30 min incubation at 37C, fluorescence intensity was quantified on a ViewLux CCD-based plate reader.
# Potency means the concentration at half of the fitted maximal effect.
SMILES,Potency,"activity, negative = cytotoxicity"
c1ccc2cnccc2c1,inactive,–
CCCCC1CCC(O)CC1 (stereo not given),inactive,–
C[C@@H](O)C(=O)O,inactive,–
Cc1ncc([N+](=O)[O-])n1CC(C)O (stereo not given),inactive,–
C=CCOC(=O)CCCCCC,inactive,–
O=C(CN1CCNCC1)NC1CCCCC1,inactive,–
C/C=C(\C)C(=O)OCCc1ccccc1,inactive,–
Cc1ccc(N)cc1S(=O)(=O)O,inactive,–
CC1c2ccccc2CN1NC(=O)c1ccc(Cl)c(S(N)(=O)=O)c1 (stereo not given),inactive,–
CCCCCCCCCCCCCBr,inactive,–
C=C(C)[C@@H]1CC=C(C)CC1,inactive,–
CC(=O)CCC1=C(C)CCCC1(C)C,inactive,–
COc1ccc2c(c1)c1c3n2CCN(C)C3=NCC1,inactive,–
Cn1nnc2c(C(N)=O)ncn2c1=O,inactive,–
O=C(O)CSCC(=O)NC1CCSC1=O (stereo not given),inactive,–
O=C(O)CCCCCC(=O)O,inactive,–
CCC(=O)c1c(O)cc(O)cc1O,inactive,–
CCCc1ccc(O)cc1,inactive,–
CC/C=C\CCOC(=O)c1ccccc1O,inactive,–
CCCCCc1cccc(=O)o1,inactive,–

SMILES,Potency,"activity, negative = cytotoxicity"
CCC[C@@H]1C[C@@H](C(=O)N[C@@H]([C@H]2O[C@H](SC)[C@H](O)[C@@H](O)[C@H]2O)[C@@H](C)O)N(C)C1,inactive,–
Cc1ccccc1C(N)=O,inactive,–
C[Si]1(C)O[Si](C)(C)O[Si](C)(C)O[Si](C)(C)O[Si](C)(C)O1,inactive,–
O=Cc1cc2ccccc2o1,inactive,–
O=S(=O)(O)c1ccc2c(N=Nc3ccc(S(=O)(=O)O)c4ccccc34)c(O)c(S(=O)(=O)O)cc2c1,13.3 µM (active),-17.7% [at 8.08 µM]
O=[N+]([O-])c1c(Cl)cc(Cl)cc1Cl,inactive,–
CO[Si](CCCn1c(=O)n(CCC[Si](OC)(OC)OC)c(=O)n(CCC[Si](OC)(OC)OC)c1=O)(OC)OC,inactive,–
O=C(O)CNC(=O)CNC(=O)CNC(=O)CSC(=O)c1ccccc1,inactive,–
Cc1c(C(=O)c2c[nH]n(C)c2=O)ccc(S(C)(=O)=O)c1C1=NOCC1,inactive,–
CC(=O)C1C(=O)C=C(C)OC1=O (stereo not given),inactive,–
ONc1ccccc1,inactive,–
N[C@@H](Cc1ccc(O)cc1)C(=O)O,inactive,–
CC(C)C1OCCN1CCOC(=O)NCCCCCCNC(=O)OCCN1CCOC1C(C)C (stereo not given),inactive,–
CN(C)CCOC(=O)C(c1ccccc1)C1(O)CCCC1 (stereo not given),inactive,–
CC(C)[C@H]1CC[C@H](C)C[C@@H]1O,inactive,–
C[C@H]1[C@@H](c2ccccc2)NC(=O)N1C,inactive,–
COP(=O)(O)OP(=O)(O)OC,inactive,–
Cc1c(Cl)cccc1Cl,inactive,–
COC(=O)CCCCC(=O)O,inactive,–

# Reference: PubChem BioAssay (Tox21)
